Shown are actives, neighbours in structure and some others; about 3.4% of the full set was active somewhere.
p47phox inh: inhibitors of human p47phox binding. P14598. p47phox/p22phox peptide binding, fluorescence polarization, 2 h. inhibition, % at 24.7 µM. actives 0.53% (n = 220,000). AID 1274;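 active = inhibition above about 30%, limit read from the data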
Mcl1 Bid PPI: Mcl-1/Bid interaction inhibition. TR-FRET Mcl-1/Bid-Dy647 peptide binding, 1536-well. inhibition, % at 21.7 µM. actives 0.97% (n = 220,000);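 active = compounds that cut the binding signal by more than half at the single screening dose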;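 note: His-tagged Mcl-1 with europium anti-His antibody binding Bid BH3 peptide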
Target sequence (Q07820 whole entry, looked up): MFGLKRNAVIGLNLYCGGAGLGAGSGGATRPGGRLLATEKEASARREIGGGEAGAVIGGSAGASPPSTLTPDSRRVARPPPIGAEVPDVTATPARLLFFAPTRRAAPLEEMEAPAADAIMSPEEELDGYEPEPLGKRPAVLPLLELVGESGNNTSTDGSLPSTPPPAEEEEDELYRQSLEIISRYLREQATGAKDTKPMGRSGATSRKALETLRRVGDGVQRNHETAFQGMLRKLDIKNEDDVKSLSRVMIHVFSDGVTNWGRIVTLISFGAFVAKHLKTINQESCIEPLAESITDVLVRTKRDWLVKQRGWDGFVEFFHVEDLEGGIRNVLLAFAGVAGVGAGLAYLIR
Calpain2 inh: blocks pig calpain II enzyme activity; AID 1236; purified calpain II, fluorogenic peptide substrate, 30 min; inhibition, % at 16 µM; actives 0.37% (n = 220,000);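 active = inhibition above about 50%, limit read from the data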
14-3-3 Bad PPI: disrupts binding of bovine 14-3-3 zeta to phospho-Bad peptide | actives 0.71% (n = 220,000) | TR-FRET 14-3-3zeta/Dy647-pBad peptide displacement, 1 h | inhibition, % at 21.7 µM;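 active = inhibition above about 70%, limit read from the data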
Target sequence (P63103 whole entry, looked up): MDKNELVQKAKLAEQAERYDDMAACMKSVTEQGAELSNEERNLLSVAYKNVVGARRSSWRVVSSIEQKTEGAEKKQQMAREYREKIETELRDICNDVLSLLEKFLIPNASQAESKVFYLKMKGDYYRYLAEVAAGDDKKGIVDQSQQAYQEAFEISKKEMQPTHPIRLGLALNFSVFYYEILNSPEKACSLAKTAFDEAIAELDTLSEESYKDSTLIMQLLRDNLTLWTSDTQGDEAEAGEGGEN
Mcl1-Noxa inh: disrupts binding of human Mcl-1 to Noxa peptide; TR-FRET Mcl-1/Noxa peptide binding, 2 h; actives 1.5% (n = 220,000); Q07820; inhibition, % at 21.7 µM;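 active = compounds that cut the protein-peptide binding signal by more than 50% relative to plate controls in a single-dose test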;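 note: His-tagged Mcl-1 with rhodamine Noxa BH3 peptide and terbium anti-His antibody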
Mcl-1 Bim block: inhibitors of Bim-Mcl-1 interaction, human. Q07820. Bead-based flow cytometry, Bim peptide-Mcl-1 binding. inhibition, % at 10 µM. actives 0.1% (n = 190,000). AID 1009; in the data active = inhibition above about 40%
Large screens that a line does not name were inactive; [ ] = remark or other dose.

O=C(Nc1cccc(S(=O)(=O)NC2=NCCCCC2)c1)c1cc(-c2ccco2)nc2ccccc12	Mcl1-Noxa inh 97 (no result: Mcl-1 Bim block)
O=C(O)Cn1cc(/C=c2/sc3nc4ccccc4n3c2=O)c2ccccc21	Mcl1-Noxa inh 64.1
CCN1CCN(CC(=O)Nc2nc3ccc(OC)cc3s2)CC1	14-3-3 Bad PPI 78.6[fluorescence artefact?]
CC(C)(C)N=C1C([N+](=O)[O-])=CC=C2C1=NC1(CCCCC1)N2O	none
Cc1ccc([N+](=O)[O-])cc1NC(=O)CN1CCCCC1	none
S=c1[nH]nc(-c2ccncc2)n1/N=C/c1cccc(Cl)c1	none (no result: Mcl-1 Bim block)
O=c1cc(CSc2ccccn2)c2ccccc2[nH]1	14-3-3 Bad PPI 81[fluorescence artefact?]
CCN(CC)c1cc(C)c2cc(NC(=O)c3ccc(Br)o3)ccc2n1	Mcl1-Noxa inh 60
CC1CCN(S(=O)(=O)c2cccc(C(=O)Nc3ccccn3)c2)CC1	Mcl1 Bid PPI 79.0
O=C(O)CCNS(=O)(=O)c1ccc2c(c1)OCCCO2	none
Cc1cc(N2C(=O)[C@@H]3[C@H](C2=O)[C@@H]2C[C@H]3C(Br)C2Br)no1 (stereo partly specified)	none (no result: Mcl-1 Bim block)
OC1(c2ccccc2)CN(c2ccccc2)C2=[N+]1CCS2 (stereo unspecified)	none
Cn1c(CCN2CCN(c3ccccc3)CC2)nc2cc(NC(=O)c3ccco3)ccc21	none
Cc1ccccc1C(=O)Oc1ccc(-c2csnn2)cc1	none (no result: Mcl-1 Bim block)
C#CCOCCOCCOCCNc1nc(N2CCN(C(=O)C(Cc3ccc(O)cc3)n3cc(C(N)CC(C)C)nn3)CC2)nc(N2CCN(C(=O)C(Cc3cc4ccccc4[nH]3)n3cc(C(N)Cc4ccc(O)cc4)nn3)CC2)n1 (stereo unspecified)	Mcl1 Bid PPI 96.3
Cc1ccc(OCC(=O)NCCc2c[nH]c3ccccc23)cc1	none
CCN(CC)S(=O)(=O)c1cccc(-n2c(O)c(C=Nc3ccccc3C(=O)O)c3ccccc3c2=O)c1	none (no result: Mcl-1 Bim block)
CC(C)NC(=O)CC1C(=O)N(Cc2ccccc2)C(C)c2nc3ccccc3n21 (stereo unspecified)	none
COc1ccc(CN2C(=O)c3cccnc3C2Nc2cc(Cl)c(OC)cc2OC)cc1 (stereo unspecified)	Mcl1 Bid PPI 90, 14-3-3 Bad PPI 92
COc1ccc(N=C2O/C(=C/c3sc(=S)n(CC4CCCO4)c3O)N=C2C#N)cc1 (stereo unspecified)	p47phox inh 42 (no result: Mcl-1 Bim block)
COc1ccc(NC(=O)COC(=O)c2ccc(Cl)c(S(N)(=O)=O)c2)c([N+](=O)[O-])c1	Mcl1-Noxa inh 53.4 (no result: Mcl-1 Bim block)
CC1=CC(=O)c2ccccc2C1=O	none
COc1cccc(NC(=O)CSC(N)=O)c1	none
O=c1c2ccccc2sn1-c1nccs1	p47phox inh 104
COC(=O)CS(=O)(=O)c1ccsc1C(=O)Nc1ccc(F)c(F)c1	none
O=C(Nc1nc(-c2ccncc2)cs1)c1ccco1	Mcl1-Noxa inh 93.9
CCCCC(O)(CCCC)C(=O)NN(C(=O)OC)c1ccc(C)cc1	none (no result: Mcl-1 Bim block)
O=C(NC1CCCC1)c1ccc2nc(-c3ccco3)c(-c3ccco3)nc2c1	Mcl1-Noxa inh 101
O=C(Nc1ccc2oc(-c3cccnc3)nc2c1)c1ccc(Br)o1	Mcl1 Bid PPI 52
COc1cc2cc(C(=O)N3CCN(Cc4ccc5c(c4)OCO5)CC3)c(=O)oc2cc1OC	none (no result: Mcl-1 Bim block)
c1coc(-c2nc3ccccc3nc2-c2ccco2)c1	Mcl1-Noxa inh 85 (no result: 14-3-3 Bad PPI)
COc1ccc(C2CC(=O)C=C(NNS(=O)(=O)c3ccc(C)cc3)C2)cc1 (stereo unspecified)	none
Cc1cc(=O)oc2cc(OCC(=O)N3CCOCC3)ccc12	Mcl1-Noxa inh 63.5
Cc1ccc(C(C[N+](=O)[O-])c2c(-c3ccccc3O)[nH][nH]c2=O)cc1 (stereo unspecified)	none
c1cnc2c(OCc3nc4ccccc4[nH]3)cccc2c1	Calpain2 inh 56
CCOc1cccc2cc(-c3nnc(NCc4ccco4)s3)c(=O)oc12	Mcl1-Noxa inh 64
COc1cc(C=O)ccc1OS(=O)(=O)c1ccc(NC(C)=O)cc1	Mcl1 Bid PPI 53
Cc1ccc(-c2noc(-c3ccccc3C(=O)N3CCCC3)n2)cc1	none
Cc1cccc(C)c1NC(=O)C[N+](C)(C)CC(O)COc1cccc2ccccc12 (stereo unspecified)	none
Cc1nc(SCC(O)CCl)c([N+](=O)[O-])[nH]1 (stereo unspecified)	none
COC(=O)c1c(NC(=O)c2cccnc2Cl)sc(C(=O)N(C)C)c1C	none
O=C(OCn1nnc2ccccc2c1=O)C1CCCCC1	Mcl1-Noxa inh 54
CC[N+]1=CN(c2ccccc2)C(C)=CC1(C)C	14-3-3 Bad PPI 82[fluorescence artefact?]
Cc1cc(C(=O)CSc2nnc(-c3ccncc3)n2-c2ccccc2)c(C)n1C	Mcl1 Bid PPI 51
COc1cccc(-c2nc(Oc3cccc(C)c3C)c3ccccc3n2)c1O	Mcl1 Bid PPI 52
CCN(CC)C(=O)CC(c1ccc(N(C)C)cc1)c1c(O)cc(OC)cc1OC (stereo unspecified)	none (no result: Mcl-1 Bim block)
CCN1C(=O)C(C(=O)c2ccccc2)SC1=S (stereo unspecified)	none
Cc1cc(C)c2nc3sc(C(=O)N4CCOCC4)c(N)c3cc2c1	Mcl1-Noxa inh 65 (no result: Mcl-1 Bim block)
O=C(NCc1cccnc1)c1ccccc1NS(=O)(=O)c1ccc(F)cc1F	none (no result: Mcl-1 Bim block)
Clc1ccccc1CNc1nc2ccccc2n2cnnc12	none (no result: Mcl-1 Bim block)
COc1cc(/C=C(\NC(=O)c2ccccc2)C(=O)NCCO)c([N+](=O)[O-])cc1OC	none
C=C(C)c1cccc(C(C)(C)NC(=O)N(C)C2CCN(C)CC2)c1	p47phox inh 110
Fc1ccc(CSc2nncn2NCc2ccc3c(c2)OCO3)cc1	p47phox inh 103
CCc1nn2c(=O)cc(COc3ccc(/C=C4\C(=N)N5N=C(CC(C)C)SC5=NC4=O)cc3)nc2s1	none (no result: Mcl-1 Bim block)
COc1ccc(NC(=O)/C=C/c2ccc(Br)o2)cn1	Mcl1-Noxa inh 58
NC(=O)C1CCN(CC(=O)Nc2cccnc2Cl)CC1	none
CCOc1cccc2cc(-c3cn4cc(C)ccc4n3)c(=O)oc12	Mcl1 Bid PPI 80
CN(C)/C=N/c1c(C#N)cnn1-c1ccccc1	none
CCOc1ccc(NC(=O)c2ccc(OC)cc2)cc1	none
COc1ccc(C(=O)Nc2nc3cc4c(cc3s2)OCO4)c(OC)c1	Mcl1 Bid PPI 51.0, Mcl1-Noxa inh 51.6 (no result: Mcl-1 Bim block)
CCc1nc(NC(C)C)c2oc3ccccc3c2n1	14-3-3 Bad PPI 76
CCOc1ccc(-n2c(SCC(=O)Nc3ccccc3C)n[nH]c2=O)cc1	Mcl1 Bid PPI 65
CCN1CCN(c2cc(C)c3cc(NC(=O)c4ccc(Br)o4)ccc3n2)CC1	none
O=C(Nc1ccc2oc(-c3cccnc3)nc2c1)c1ccc([N+](=O)[O-])o1	Mcl1 Bid PPI 61, Mcl1-Noxa inh 67
CCC1CCC2(CC1)NC(CO)(CO)CO2 (stereo unspecified)	Mcl1 Bid PPI 63.6
O=C(O)C1Cc2ccccc2CN1S(=O)(=O)/C=C/c1ccccc1 (stereo unspecified)	14-3-3 Bad PPI 85.6
Cn1c(-c2ccc(F)cc2)cnc1NCc1ccccc1	none
